esBAF inh = Bmi1 luciferase reporter increase in mESCs, primary screen, esBAF inhibitor project, mouse ES cells, Bmi1 luciferase knock-in, single point | 24 h; 100% = twice the neutral-well signal | reporter increase, % at 12.5 µM | 350,000 compounds, 2% hits; in the data active = activation above about 40%; inconclusive = no clear call, values can overlap the other calls;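 also: 0% = median of the plate's neutral control wells and 100% = double that signal; a rise in the Bmi1 reporter signal indicates esBAF inhibition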
MITF TRPM1 inh = inhibitors of MITF-dependent TRPM1 promoter reporter, primary screen, cell-based, SK-MEL-5, single point, luciferase | 330,000 compounds, 0.83% hits | inhibition, % at 12.5 µM | AID 488899, 2010 | SK-MEL-5 TRPM1 promoter luciferase, 24 h;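 active = mean inhibition across replicates of 60% or more, whatever share of single replicates reaches that level; inconclusive = some that reach 60%, reason not given; inactive = mean inhibition across replicates below 60%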
PAX8 inh HTS = inhibitors of PAX8-driven TPO luciferase reporter, primary screen, RMG-I cells, single concentration | SteadyGlo, 24 h | 360,000 compounds, 1.2% hits | inhibition, % at 12.6 µM;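 active = mean replicate inhibition at least 60% with every replicate also reaching 60%; inconclusive = only one of the two criteria is met; inactive = mean below 60% and not all replicates reaching 60%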;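 also: luciferase light reporting Pax8 driven TPO promoter activity; plate controls were median of neutral control wells for no effect and mitoxantrone controls for full effect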
Wnt bcat act = Wnt/beta-catenin pathway activators, primary screen, cell-based, plate reader, single point | Wnt/beta-catenin reporter cell assay, activator | activation, % at 9.35 µM | 300,000 compounds, 1.2% hits; in the data active = activation above about 30%, passing the limit was not always enough; inconclusive = no clear call, values can overlap the other calls;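 also: 0% = neutral control wells and 100% = positive control wells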
EWS-Fli block = EWS/Fli-driven NR0B1 reporter inhibitors, primary screen, A673 cells, NR0B1 luciferase, luminescence, MLPCN library; viability-normalised; inhibition, % at 12.6 µM; 350,000 compounds, 0.67% hits; AID 651661, 2012;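 active = mean inhibition of at least 50% after viability correction, with every replicate also passing that limit; inconclusive = mean reaches 50% but only one of two replicates passes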;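 also: firefly luciferase signal divided by Alamar Blue viability fluorescence both relative to DMSO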
MITF act = activators of MITF-driven TRPM1 promoter reporter, primary screen, cell-based, SK-MEL-5, luciferase, single point | SK-MEL-5 TRPM1-promoter luciferase, 24 h; % of positive control, neutral wells = 0 | activation, % at 12.5 µM | 300,000 compounds, 0.75% hits;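 active = mean activation of at least 80% with every replicate also reaching 80%; inconclusive = mean reaches 80% but some replicate falls short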;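 also: 0% = neutral control wells and 100% = parthenolide positive control wells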
Starred values were filed as active, the others as inactive; ? = inconclusive; nt = no result shown; ! = repeats disagree. A selection: hits, their analogues and other compounds. The true share with any hit is near 4%.

SMILES | esBAF inh | MITF TRPM1 inh | PAX8 inh HTS | Wnt bcat act | EWS-Fli block | MITF act
O=C(O)c1ccc(/C=N/Nc2cccc(C(F)(F)F)c2)cc1 | 88* | -111 | -19 | 11 | -71 | 111*
O=C(OCC(=O)N1CCN(Cc2ccccc2)CC1)c1cc(Cl)ccc1[N+](=O)[O-] | -1 | 0 | -21 | 37* | -2 | -1
CCS(=O)(=O)N1Cc2ccccc2CC1C(=O)Nc1nc(C)cs1 (centres undefined) | nt | -21 | -78 | 5 | -75 | 20
C[C@@H]1CN([C@@H](C)CO)C(=O)c2cc(N(C)C)ccc2O[C@@H]1CN(C)Cc1ccc(Oc2ccccc2)cc1 | -5 | nt | 84* | nt | -9 | nt
C[C@H](NC(=O)[C@H]1[C@H](CO)[C@H]2Cn3c(ccc(-c4ccncc4)c3=O)[C@H]2N1C)c1ccccc1 | 4 | nt | 0 | nt | -3 | nt
O=C(C[C@@H]1C=C[C@H](NC(=O)Nc2ccc(C(F)(F)F)cc2)[C@H](CO)O1)NCCN1CCCC1 | -1 | nt | 75* | nt | -10 | nt
O=C(Nc1ccccc1O)c1ccc(NC(=O)C2CC2)cc1 | 23 | -53 | -188 | 68* | nt | 49
N=c1n(CC(=O)c2ccc([N+](=O)[O-])cc2)c2ccccc2n1Cc1ccccc1Cl | nt | 79* | 4 | 2 | 10 | -77
OC1CCCCC1Sc1nc2ccccc2s1 (centres undefined) | 53* | -57 | nt | 28 | nt | 55
COc1cc(/C=C(\C#N)C(=O)Nc2cccc(C(=O)O)c2)ccc1OCc1ccc(C)cc1 | nt | -96 | -182 | 25 | -60 | 91*
Cc1ccc(CSc2ccc(-c3cccs3)nn2)cc1 | nt | -106 | -165 | nt | nt | 109*
Cc1ccc(Nc2nc(COC(=O)COc3ccc(C=O)cc3)cs2)cc1 | 49* | -51 | -125 | 27 | nt | 50
COc1ccc(-c2ccc3c(c2)[C@@H]2[C@@H](CCN2C(=O)C2CCOCC2)[C@@H](CO)N3C)cc1 | -4 | nt | -11 | nt | -11 | nt
C[C@H]1CN([C@@H](C)CO)C(=O)c2c(c3ccccc3n2C)-c2ccccc2CO[C@@H]1CN(C)S(=O)(=O)c1ccsc1 | 36 | nt | 92* | nt | 13 | nt
COc1ccc(S(=O)(=O)N(C)C[C@H]2OCc3cnnn3CCCC(=O)N([C@@H](C)CO)C[C@@H]2C)cc1 | 1 | nt | 3 | nt | -6 | nt
CNC(=O)c1ccsc1NC(=O)c1ccc2c(c1)CCCC2 | 56* | -48 | -9 | 19 | -125 | 52
CC1CC(C)C(=O)C(C(CC2CC(=O)NC(=O)C2)OC(=O)CC(=O)c2ccccc2)C1 (centres undefined) | -59 | 55 | 85* | -10 | 2 | -54
COc1ccc2c(c1)C(=NN)c1cc(OC)ccc1-2 | 43* | 4 | nt | nt | nt | -5
COc1ccc(C(=O)NC(=S)Nc2ccccc2F)cc1 | nt | -40 | -121 | 34* | nt | 45
c1ccc(CSc2nnc(-c3cccs3)o2)cc1 | 47* | -130 | nt | nt | nt | 134*
CCSc1ccc(-c2cc(NC=O)c3ncc(-c4cccc(C(=O)NCCN(C)C)c4)n3c2)cc1 | -87 | nt | 99* | -2 | ? | nt
CNC[C@@H]1Oc2ccc(NS(=O)(=O)c3ccc(Cl)cc3)cc2CC(=O)N([C@@H](C)CO)C[C@@H]1C | -16 | nt | -2 | nt | 15 | nt
COc1cc(OC)cc(-c2nc(-c3ccccc3)no2)c1 | 48* | -39 | -173 | -2 | nt | 45
COCCCNC(=S)N/N=C/c1ccccc1O | 49* | -5 | -72 | 3 | -5 | nt
Cc1ccc2c(c1)[C@H]1[C@H](CO2)[C@H](c2ccccc2)[C@]2(C)C(=O)Nc3cc(F)ccc3C(=O)N12 | -68 | 23 | 11 | -6 | 61* | -22
SMILES | esBAF inh | MITF TRPM1 inh | PAX8 inh HTS | Wnt bcat act | EWS-Fli block | MITF act
COc1ccc2c3c(n(C)c2c1)[C@@H](CO)N(C(=O)c1cccnc1)CC31CCN(C)CC1 | nt | nt | nt | nt | -15 | nt
Cc1ccc(CN(C(=O)c2cc3ccccc3oc2=O)C2CCS(=O)(=O)C2)cc1 (centres undefined) | 36 | -40 | nt | nt | nt | 43
CC(C)CN(C(=O)COC(=O)c1cccs1)c1c(N)n(Cc2ccccc2)c(=O)[nH]c1=O | -1 | nt | -13 | -2 | 3 | nt
C[C@H]1CN([C@@H](C)CO)C(=O)c2cccc(NC(=O)c3ccncc3)c2O[C@@H]1CN(C)Cc1ccc(Oc2ccccc2)cc1 | 0 | nt | 25 | nt | 4 | nt
C[C@@H]1CN([C@H](C)CO)C(=O)c2cc(-c3ccccc3)cnc2O[C@H]1CN(C)C(=O)C1CCCCC1 | 5 | nt | nt | nt | 5 | nt
COc1ccc(-c2cc(C(=O)Nc3ccc4c(c3)OCO4)no2)cc1OC | -4 | -10 | -22 | 2 | -22 | 13
CCN(CC)C(=O)c1cc2c(=O)n3ccccc3nc2s1 | 42* | -19 | -37 | 21 | -48 | 21
CC(Sc1cnc2ccccc2n1)C(=O)O (centres undefined) | nt | -3 | 1 | 1 | nt | 4
Sc1oc(-c2ccccc2)cc1C=Nc1ccccc1 | 85* | -22 | nt | nt | nt | 23
C[C@@H]1CN([C@H](C)CO)S(=O)(=O)c2ccc(C3=CCCCC3)cc2O[C@H]1CN(C)Cc1cncnc1 | 6 | nt | nt | nt | 11 | nt
CC(=O)Nc1ccc(NC(=O)C(=O)c2cn(CC(=O)N3CCCCC3)c3ccccc23)cc1 | nt | 11 | -2 | -2 | 9 | -3
c1ccc(Nc2scc(-c3ccccc3)[n+]2Cc2ccco2)cc1 | nt | -63 | -280 | 53* | -82 | 72
CS(=O)(=O)c1ncc(Cl)c(C(=O)Nc2ccc(N3CCOCC3)cc2)n1 | nt | 92* | nt | nt | nt | -90
COc1ccc(N)c2c1C(=O)c1ccccc1C2=O | nt | -16 | nt | nt | nt | 10
COCCNC(=O)c1noc2c1CCc1cc(OC)ccc1-2 | 36 | -76 | nt | nt | nt | 77
COc1ccc(/C=C/C(=O)Oc2ccc(/C=N/NC(=O)c3ccccc3)cc2)cc1OC | 47* | -2 | nt | nt | nt | 1
O=C(CNC(=O)c1ccccc1Cl)N/N=C/c1ccc2c(c1)OCO2 | 12 | -10 | -20 | 2 | -33 | 11
C[C@H]1CN([C@@H](C)CO)S(=O)(=O)c2ccc(C#CCN(C)C)cc2O[C@H]1CN(C)Cc1ccncc1 | -4 | nt | -3 | nt | -6 | nt
Cc1nn(C(C)C(=O)c2cccc(Cl)c2)c(C)c1[N+](=O)[O-] (centres undefined) | nt | -2 | 3 | 0 | -6 | 2
CCc1ccc(CN(C)C(=O)c2cc(COc3ccc(OC)cc3Cl)on2)nc1 | 46* | -53 | -152 | 16 | nt | 57
COc1ccc(-c2csc(NC(=O)c3ccoc3C)n2)cc1 | nt | -86 | -188 | 13 | -87 | 86*
CCNC(=O)[C@@H]1[C@@H](CO)[C@@H]2Cn3c(ccc(-c4ccc(F)cc4)c3=O)[C@H]1N2C | 2 | nt | -3 | nt | 14 | nt
O=C(NC(Nc1nc2ccc([N+](=O)[O-])cc2s1)(C(F)(F)F)C(F)(F)F)c1ccccc1Cl | nt | 75* | 101* | nt | 33 | -72
O=C(C[C@H]1CC[C@H]2[C@@H](COC[C@H](O)CN2Cc2ccc(Cl)cc2)O1)Nc1nccs1 | 4 | nt | -2 | nt | -1 | nt

Screens (PubChem)
